# Test results: PubChem BioAssay (EPA / NIEHS)
# Records with an inconclusive call do not appear. Active and inactive are the calls of the source. How the source made its calls: active means hit-call score of the fitted dose curve at least 0.9, where 1 is the maximum; inconclusive means response in the unintended direction; inactive means score below 0.9.
# Experiment: Tanguay_ZF_120hpf_NC_legacy: (Legacy) Oregon State University Tanguay Lab 120 Hour Post-fertilization zebrafish Assay for Notochord and Tail Malformation (AID 2283656)
# Method: Tanguay_ZF_120hpf_legacy is a whole embryo, multiplexed endpoint assay using zebrafish larvae exposed for 120 hours post fertilization on a 96-well plate.Tanguay_ZF_120hpf_NC_legacy is one of one assay component(s) measured or calculated from the Tanguay_ZF_120hpf_legacy assay. It is designed to make measurements of zebrafish development as detected with brightfield microscopy of developing zebrafish embryos.Data from the assay component Tanguay_ZF_120hpf_NC_legacy was analyzed into 1 assay endpoints. This assay endpoint, Tanguay_ZF_120hpf_NC_legacy, was analyzed in the positive analysis fitting direction relative to DMSO as the negative control and baseline of activity. Using a type of morphology reporter, gain-of-signal activity can be used to understand changes in developmentals as they relate to the whole embryo. To generalize the intended target to other relatable targets, this assay endpoint is annotated to the zebrafish development intended target family, where the subfamily is embryonic notochord morphogenesis.
# Zebrafish husbandry: Tropical 5D wild-type adult zebrafish were housed in at an approximate density of 1000 per 100 gallon tank at the Sinnhuber Aquatic Research Laboratory, Oregon State University, Corvallis, OR. Each tank was kept at standard laboratory conditions of 28C on a 14-h light/10-h dark photoperiod in fish water consisting of reverse osmosis water supplemented with a commercially available salt (Instant Ocean). Spawning funnels were placed into the tanks the night prior, and embryos were collected and staged. To increase bioavailability, the chorion was enzymatically removed using pronase (63.6mg/ml, >/= 3.5U/mg, Sigma-Aldrich: P5147) at 4 hours post fertilization (hpf) using a custom automated dechorionator.Chemical exposures: Six hpf dechorionated embryos were placed 1 embryo per well in a 96-well plate prefilled with 90 ul of EM using automated embryo placement systems (AEPS). Ten microliters of each row of dilution plate 2 was added to 2 exposure plates. The final DMSO concentration used was 0.64% (vol/vol). Thirty-two embryos were also exposed to 5uM trimethyltin chloride (positive control). Plates were sealed to prevent evaporation and foil covered to reduce light exposure and kept in a 28C incubator. Embryos were statically exposed until 120 hpf. At 24 hpf, embryos were assessed for photomotor response using a custom photomotor response analysis tool (PRAT) and for developmental toxicity endpoints (MO24: mortality at 24 hpf, DP: developmental progression, SM: spontaneous movement, and NC: notochord distortion). At 120 hpf, locomotor activity was measured using Viewpoint Zebralab and assessed for 18 endpoints. Zebrafish acquisition and analysis program (ZAAP), a custom program designed to inventory, acquire, and manage zebrafish data, was used to collect developmental endpoints as either present or absent (i.e., binary responses were recorded). If mortality occurred for an embryo (at either 24 or 120 hpf), the non-mortality endpoints were not measured.
SMILES,AC50,outcome
CN(C)C(=S)S,1.05 µM (active),–
CCCCCCCCCCCCc1cccc(S(=O)(=O)O)c1,–,inactive
OCCN(CCO)CCO,–,inactive
N#Cc1cccnc1,–,inactive
Oc1cc(Cl)c(Cl)cc1Cl,–,inactive
Clc1cccc(Cl)c1Cl,–,inactive
CC(C)O.CC(C)O.OCCN(CCO)CCO.OCCN(CCO)CCO.[Ti],–,inactive
CC(C)(C)c1ccccc1O,–,inactive
Oc1c(Cl)cc(Cl)cc1Cl,–,inactive
O=C(N[C@H]1CN2CCC1CC2)c1ccc2c(c1)OCCO2,–,inactive
